High-throughput results deposited in PubChem BioAssay by National Center for Advancing Translational Sciences (NCATS).
The list is not random: actives were taken first. Their share in the collection is about 3.6%.
VDR inhibitor – vitamin D3 receptor (human) inhibition; AID 504847; actives 0.93% (n = 400,000); P11473; VDR-SRC2-3 peptide fluorescence polarization, 2 h; Potency, µM, most hits filed as inhibitors
Target sequence (P11473 whole entry, looked up): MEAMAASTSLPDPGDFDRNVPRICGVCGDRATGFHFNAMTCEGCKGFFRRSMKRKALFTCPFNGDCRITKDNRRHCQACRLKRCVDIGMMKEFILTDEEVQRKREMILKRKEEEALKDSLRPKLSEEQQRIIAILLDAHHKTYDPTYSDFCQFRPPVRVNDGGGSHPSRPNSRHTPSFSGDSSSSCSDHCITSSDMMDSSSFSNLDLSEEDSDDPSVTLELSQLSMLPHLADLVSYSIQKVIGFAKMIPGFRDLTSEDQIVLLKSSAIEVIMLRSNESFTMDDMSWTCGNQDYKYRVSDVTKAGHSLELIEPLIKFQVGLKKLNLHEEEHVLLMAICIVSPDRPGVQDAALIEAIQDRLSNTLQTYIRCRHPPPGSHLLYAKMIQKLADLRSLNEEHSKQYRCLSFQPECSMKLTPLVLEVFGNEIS
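Signal is fluorescence polarization, reporting how far test compounds block the interaction of VDR with the SRC2-3 coregulator peptide after a 2 h room-temperature incubation.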
PI5P4Ka inh – blocks human PI5P4K alpha kinase activity; P48426; PI5P4Kalpha enzyme, ADP-Glo luminescence, 60 min; active compounds read low; max response, %; actives 1.2% (n = 330,000); active = max response of -50% or lower; inconclusive = between -30% and -50%; inactive = -30% or higher; also: value at the top dose of about 77 µM
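Compounds were pin-transferred onto PI5P4Kalpha and substrate in HEPES pH 7.4 buffer with EGTA, CHAPS and 5% DMSO. ATP (5 microM final) started the reaction, which ran 60 minutes at room temperature before ADP-Glo detection.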
PLK1 PBD block – inhibitors of human PLK1 polo-box domain binding. Plk1 PBD binding of FITC phosphopeptide, fluorescence polarization. Potency, µM, hits mostly inhibitors. P53350. actives 2.8% (n = 360,000). AID 720504; also: series mostly up to about 57 µM; nearly all actives have a fitted effect of over 65% in size
KAT2A inh – inhibitors of human GCN5L2 histone acetyltransferase; actives 0.21% (n = 390,000); Potency, µM (top dose mostly 58.9 µM), usual class: inhibitors; GCN5L2 HAT assay, ThioGlo1 CoA-SH fluorescence; Q92830; AID 504327
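Preincubate 20nM GCN5L2 with compound 15 min, RT → add 50uM ThioGlo1 + 75uM H3(1-25) + 70uM acetyl-CoA → read fluorescence 0 and 20 min. Primary qHTS; fluorescent artifacts likely.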
Rango complex inh – prevents formation of the Rango-importin beta complex | Q14974 | Rango CFP/YFP FRET sensor + importin beta, 45 min | actives 0.031% (n = 340,000) | AID 540263 | Potency, µM (top dose mostly 92.2 µM); calls by dose curve; also: nearly all actives have a fitted effect of over 15% in size
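FRET biosensor (snurportin 1 IBB flanked by EYFP and cerulean), 50 nM, with compound 5 min, then 0.125 microM importin beta in PBS, 1 mM DTT, 0.02% Tween-20, 0.1% BSA. CFP/YFP ratio read after 45 min at room temperature; pre-read flags interference.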
Rango release inh – prevents RanGTP from dissociating the Rango-importin beta complex | Biochemical FRET Rango-importin beta, RanGTP-induced dissociation | Potency, µM (doses to about 46.1 µM) | actives 0.071% (n = 340,000) | AID 540253; calls by dose curve; also: nearly all actives have a fitted effect of over 45% in size
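FRET read at 45 min, room temperature: inhibitors block the CFP/YFP signal rise when RanGTP (0.6 uM Ran, 2 mM GTP, 0.2 uM RCC1) frees Rango (0.1 uM) from importin beta (0.25 uM). Pre-read after 5 min compound exposure flags interference.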
A number is an active result; i = inactive; ? = inconclusive; nt = no result shown. Unless noted, calls follow the shape of the dose curve; as a rule, active = well fitted curve in the direction sought with a large enough effect; inconclusive = small, poorly fitted or top-dose-only effect, or another doubt; inactive = no such curve, though single readings can be large; an effect the other way counts as inactive or inconclusive.

SMILES	VDR inhibitor	PI5P4Ka inh	PLK1 PBD block	KAT2A inh	Rango complex inh	Rango release inh
O=CN1N=C(c2ccccc2)CC1c1ccc(Cl)cc1 (stereo not drawn)	i	i	i	i	i	i
CCOc1nc2cccc(C(=O)OC(C)OC(=O)OC3CCCCC3)c2n1Cc1ccc(-c2ccccc2-c2nn[nH]n2)cc1 (stereo not drawn)	44.7µM	nt	nt	20µM	nt	nt
CCc1ccccc1NC(=O)c1ccc2c(O)c(S(=O)(=O)c3ccc(OC)cc3)c(=O)[nH]c2c1	?	i	3.36µM	i	i	i
CCCCS(=O)(=O)CC(O)CSc1nc(-c2ccc(C)cc2)cc(-c2ccccc2)c1C#N (stereo not drawn)	i	nt	nt	i	nt	nt
CN(CCC#N)C(=O)COC(=O)c1c2c(nc3ccccc13)/C(=C/c1ccco1)CC2	i	-67.9	i	?	?	?
CC(C)C(=O)N1CCC(n2nccc2NC(=O)CCc2ccccc2)CC1	?	i	3.36µM	i	i	i
COc1ccccc1Cc1nc2ccccc2nc1SCC(=O)N1CCN(c2ccccc2)CC1	i	nt	nt	i	nt	nt
CCOC(=O)c1c(NC(=O)c2cc(C(C)C)on2)sc(C)c1C	i	nt	nt	i	nt	nt
Cc1ccc(C)n1/N=C1/NC(=O)CS1	i	-52	?	i	i	i
COc1ccc(CNCCS(=O)(=O)NN2CCOCC2)cc1	?	-63	9.5µM	i	i	i
COc1cccc(OC)c1C(=O)NC(=S)Nc1cc(-c2nc3ccccc3[nH]2)ccc1Cl	i	i	9.5µM	i	i	i
COc1cc(C2CC(=O)Oc3ccc(O)cc32)cc(OC)c1OC (stereo not drawn)	i	nt	nt	i	nt	nt
Cn1ccc2cc(-c3ccc4ncnc(NCc5cccc(F)c5)c4c3)ccc21	nt	nt	nt	i	nt	nt
Oc1c(Cl)cc(Cl)cc1/C=N/c1nccs1	79µM	?	34µM	i	?	?
Cn1c(-c2csc(-c3cccc(C(F)(F)F)c3)n2)n[nH]c1=S	i	i	i	i	i	i
Nc1nc2cc(S(=O)(=O)N3CCOCC3)ccc2o1	39.8µM	i	5.32µM	i	i	i
CCOCC(=O)Nc1nnc(C2CCCCC2)s1	?	i	27µM	?	i	i
COc1cc(OC)c(NC(=O)NCCn2nnc3cc(S(=O)(=O)N(C)C)ccc32)cc1Cl	i	nt	nt	i	nt	nt
Cc1ccc(S(=O)(=O)NCCc2cn3ccsc3n2)cc1	i	nt	nt	i	nt	nt
CN1CCN(C(=O)c2ccc3c(c2)N(Cc2cccc(Cl)c2)C(=O)c2ccccc2S3(=O)=O)CC1	i	i	26.7µM	i	i	i
Nc1ccc2nc(-c3ccccc3)[nH]c2c1	i	i	i	?	i	i
COc1ccc(-c2onc(C)c2C)cc1S(=O)(=O)NCC1CCN(Cc2cc(C)ccc2C)CC1	i	nt	nt	i	nt	nt
CCCn1c(SCC(=O)c2ccc(CC)cc2)n[nH]c1=O	i	i	8.4µM	i	?	?
Fc1ccc2c(c1)c1n[nH]c(=S)nc1n2CCc1ccccc1	?	i	21µM	i	i	i
NC(=O)Cn1cnc2c(nnn2-c2ccc(F)cc2)c1=O	i	i	26.7µM	i	i	i
SMILES	VDR inhibitor	PI5P4Ka inh	PLK1 PBD block	KAT2A inh	Rango complex inh	Rango release inh
O=c1[nH]c2cc(Cl)c(O)cc2o1	i	nt	nt	i	nt	nt
CCOC(=O)c1c(C)c(-c2ccccc2)n(CC(=O)NC2CCCCCC2)c1C	i	nt	nt	i	nt	nt
COc1ccccc1C(=O)NC1(C(F)(F)F)C(=O)Nc2c1c(=O)[nH]c(=O)n2-c1ccccc1 (stereo not drawn)	i	nt	nt	i	nt	nt
CC(/C=C1\N=C(SCc2ccccc2Cl)SC1=O)=C\c1ccccc1	i	?	27µM	i	i	i
Cc1cc(C)c(NC(=S)N(CCN2CCCCC2)Cc2ccco2)c(C)c1	i	i	21µM	i	i	i
O=c1c(-c2ccc(Cl)cc2)c(C(F)(F)F)oc2c(CN3CCCCC3)c(O)ccc12	i	nt	nt	i	nt	nt
O=C1c2ccccc2C(=O)c2[nH]c(=O)[nH]c21	i	-69.2	i	i	i	i
Cc1ccccc1OCc1nnc(SC(C)C(=O)O)n1-c1ccccc1 (stereo not drawn)	nt	-54.2	i	nt	nt	nt
CN1/C(=C/c2cccc[n+]2C)Sc2ccccc21	i	i	i	i	?	12µM
Cc1ccc(Cn2c(=O)n(-c3cccc(C(F)(F)F)c3)c(=O)c3c(C)c(C)sc32)c(C)c1	i	nt	nt	i	nt	nt
CCOc1ccc(NS(=O)(=O)c2ccc(NC(=S)NC(=O)C(C)C)cc2)cc1	i	i	26.7µM	i	i	i
COc1cccc(CNC(=O)CCN2C(=O)[C@@H]3Cc4ccccc4CN3C2=O)c1	?	i	27µM	i	i	i
CCOC(=O)N1CCc2c(sc(NCc3cccc(F)c3)c2C(=O)Nc2ccc(OC)cc2OC)C1	i	nt	nt	i	nt	nt
COc1ccc(-c2cc(C(=O)Nc3c(Cl)cccc3Cl)no2)cc1OC	i	nt	nt	i	nt	nt
O=C1c2ccccc2C(=O)N1CCSc1n[nH]c(=S)s1	?	-77	i	?	i	i
Cc1cc(OC(C)C(=O)NCc2ccccn2)c2c(C)cc(=O)oc2c1 (stereo not drawn)	i	i	27µM	i	?	i
CCN(CC)CCNC(=O)c1ccc(Cl)c(S(=O)(=O)Nc2ccccc2OC)c1	i	i	23.8µM	i	i	i
COc1cc2c(cc1OC)C(COc1cc(C)cc(C)c1)N(C(=O)C(C)(C)C)CC2 (stereo not drawn)	i	nt	nt	i	nt	nt
O=C(NCCc1ccccc1F)C1CCC(=O)N(Cc2ccccc2F)C1 (stereo not drawn)	i	i	26.7µM	i	i	i
O=C(COc1ccc(Cl)cc1Cl)NCCN1CCCCC1	nt	i	i	nt	nt	nt
COc1cccc(NC(=O)Cn2c(=O)n(Cc3ccc(F)cc3)c(=O)c3sc4ccccc4c32)c1	i	nt	nt	i	nt	nt
Cc1cc(O)c2c(c1O)C(=O)C(O)=C(O)C2=O	8.91µM	nt	nt	nt	nt	nt
CC(Sc1nnc(C(F)(F)F)n1C)C(=O)Nc1ccc(S(N)(=O)=O)cc1 (stereo not drawn)	i	i	29.9µM	i	i	i
CCN(C(=O)Cn1cc(C(=O)c2ccc(F)cc2)c(=O)c2ccc(C)nc21)c1cccc(C)c1	i	nt	nt	i	nt	nt
CC1(CCc2ccccc2)NC(=O)N(CC(=O)O)C1=O (stereo not drawn)	?	i	24µM	i	i	i
C#CCn1c(/C=C/c2ccc(Cl)cc2)nc2ccccc21	i	nt	nt	i	nt	nt
CCCOC(=O)c1cccc(NC(=O)C(C)(C)C)c1	i	i	i	i	i	i
O=S(=O)(Nc1ccc(-c2ccc(N3CCCCC3)nn2)cc1)c1ccc(OC(F)(F)F)cc1	i	nt	nt	i	nt	nt
